Measured values as given in PubChem BioAssay.
“And” between values parts separate entries of the source, which are not always exact repeats. Equal entries are not always repeated. Inconclusive results are not listed. The source made the active and inactive calls. Unless noted, no rule for the calls is given here.

Columns and labels:
[1] = system: Aerobactin synthetase IucA (Klebsiella pneumoniae); experiment: IucA aerobactin synthetase inhibitors, biochemical, Tocris library, absorbance (AID 1345561); details: purified IucA enzyme assay, absorbance (OD) read-out; stronger effect = lower value;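 tested at 8 µM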;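 also: 100% = enzyme without compound and 0% = no enzyme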
[2] = sensitizers of A549 cells to miR-34 induction, primary screen, imaging, A549 dox-inducible miR-34, nuclei and caspase counts (AID 1347080;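 active = compounds whose cell count with miR-34 switched on is under 0.7 times the count with it off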); details: A549 miR-34 inducible, Hoechst nuclei count, 48 h
[3] = phospholipid biosynthesis inhibitors in animal cells, primary screen, cell-based, LOPAC library, screen 4 (AID 1347384); details: phospholipid biosynthesis inhibition screen, at 10 µM
[4] = viability rescue of complex I mutant cybrids, primary screen, cell-based, galactose medium, ATP luminescence (AID 1645843;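 active = z-score of at least 1.8 in each of two replicates, scored against plate mean and spread of sample wells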;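 also: positive z means more ATP and so rescue of galactose-driven cybrid death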); details: complex I mutant cybrid cells, 72 h, stronger effect = higher value
[5] = circadian clock period modulators, cell-based, LOPAC library, luminescence reporter (AID 2774); details: circadian reporter cells, at 7 µM, actives lie on both sides;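 also: values are relative to mean of DMSO wells on each plate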
[6] = system: Hepatitis C virus NS3 helicase; experiment: HCV NS3 helicase inhibitors, primary screen, biochemical, fluorescence polarization, LOPAC1280 library (AID 687035; in the data active = inhibition above about 37%); details: Purified HCV NS3 helicase, Cy5-dT15 ssDNA binding fluorescence polarization; stronger effect = higher value; concentration not given here
[7] = Cy5 fluorescence quenching or enhancement artefacts, artefact control for HCV NS3 helicase inhibitor project, biochemical, LOPAC1280 (AID 687037); details: Cy5-DNA-NS3h complex fluorescence interference counterscreen
[8] = system: Aerobactin synthetase IucA (Klebsiella pneumoniae, hypervirulent); experiment: IucA enzyme inhibition, biochemical, LOPAC library, absorbance readout (AID 1346212); details: IucA enzyme assay, absorbance (OD) readout; stronger effect = lower value;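 tested at 8 µM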;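 also: 100% = no compound wells and 0% = no enzyme wells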
[9] = growth inhibition of DIPG glioma cells, dose response, cell-based, SU-DIPG-XVII, MIPE5.0, CellTiter-Glo, qHTS (AID 1347060; cut-off not given, nearly all actives have AC50 up to about 26 µM;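 as to AC50: cells exposed to compound for 48 hours before viability readout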); details: SU-DIPG-XVII viability, CellTiter-Glo ATP luminescence
[10] = growth inhibition of DIPG glioma cells, dose response, cell-based, SU-DIPG-XIII, MIPE4.0, CellTiter-Glo, qHTS (AID 1347061; cut-off not given, nearly all actives have AC50 up to about 37 µM;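 also: cells exposed to compound for 48 hours before readout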); details: SU-DIPG-XIII viability, CellTiter-Glo ATP luminescence
[11] = growth inhibition of DIPG glioma cells, dose response, cell-based, JHH-DIPG-1, MIPE4.0, CellTiter-Glo, qHTS (AID 1347062; cut-off not given, nearly all actives have AC50 up to about 27 µM); details: JHH-DIPG-1 viability, CellTiter-Glo ATP luminescence
[12] = growth inhibition of DIPG glioma cells, dose response, cell-based, SU-DIPG-IV, MIPE4.0, CellTiter-Glo, qHTS (AID 1347063; cut-off not given, nearly all actives have AC50 up to about 30 µM;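 also: compound exposure lasted 48 hours before the viability readout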); details: SU-DIPG-IV viability, CellTiter-Glo ATP luminescence
[13] = growth inhibition of DIPG glioma cells, dose response, cell-based, SU-DIPG-XIII, MIPE5.0, CellTiter-Glo, qHTS (AID 1347064; cut-off not given, nearly all actives have AC50 up to about 23 µM;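 also: cells exposed to compound for 48 hours before the viability read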); details: SU-DIPG-XIII viability, CellTiter-Glo ATP luminescence
[14] = viability loss in pontine glioma line – cell-based, SU-DIPG-XXV, MIPE5.0, CellTiter-Glo, qHTS, dose response (AID 1347065; cut-off not given, nearly all actives have AC50 up to about 26 µM;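 also: cells exposed to compound for 48 hours before ATP readout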); details: CellTiter-Glo ATP luminescence
[15] = SU-DIPG-VI glioma cell viability, MIPE4.0 library, CellTiter-Glo luminescence, qHTS (AID 1347066; cut-off not given, nearly all actives have AC50 up to about 30 µM;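 also: cells exposed to compound for 48 hours before readout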); details: CellTiter-Glo ATP luminescence
[16] = JHH-DIPG-1 glioma cell viability, MIPE5.0 library, CellTiter-Glo luminescence, qHTS (AID 1347067; cut-off not given, nearly all actives have AC50 up to about 26 µM;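 also: cells exposed to compound for 48 hours before readout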); details: JHH-DIPG-1 glioma viability, CellTiter-Glo ATP luminescence
[17] = SU-DIPG-XXV glioma cell viability, MIPE5.0 library, qHTS (AID 1347068; cut-off not given, nearly all actives have IC50 up to about 30 µM;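 as to IC50: cells exposed to compound for 48 hours before viability readout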)
[18] = inhibitors of Cryptococcus chitosan production, flow cytometry, Cibacron Brilliant Red staining (AID 1347148); details: Cryptococcus neoformans chitosan, stronger effect = lower value; at 10 µM unless noted;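 also: compound exposure lasted three days at 37 degrees C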
[19] = stronger effect = lower value, cell number ratio, induced over uninduced
[20] = measured here: relative caspase fold change +Dox/-Dox
[21] = measured here: total cells with miR-34 induction, stronger effect = lower value
[22] = measured here: total cells without miR-34 induction

N#Cc1ccc(N2CCN(C(=O)COc3ccc4[nH]cc(CCN)c4c3)CC2)cc1
remaining activity [1]: 112% (inactive) | fold change [2, 19]: 0.857 (inactive) | fold change [2, 20]: 1.69 | cell count [2, 21]: 8510 | cell count [2, 22]: 9930 | outcome [3]: inactive | z-score [4]: 0.16 (inactive)

COc1ccc(CNC(=O)/C=C/c2ccc3[nH]cc(CCN(C)C)c3c2)cc1
period change [5]: 0.1 h (inactive) | inhibition [6]: -1% (inactive) | fluorescence ratio (interference) [7]: 1 (inactive) | remaining activity [1]: 97.5% (inactive) | remaining activity [8]: 111% (inactive) | fold change ([2]; stronger effect = lower value): 1.08 (inactive) and 0.935 (inactive) | fold change [2, 20]: 1.56 and 0.859 | cell count [2, 21]: 9510 and 8680 | cell count [2, 22]: 8780 and 9280 | z-score [4]: -0.155 (inactive) and -0.415 (inactive)

C[C@H]1CCC/C=C/C2C[C@H](O)C[C@H]2[C@H](O)/C=C/C(=O)O1 (stereo partly specified)
remaining activity [1]: 129% (inactive) | AC50 [9]: 0.0661 µM (active) | outcome [10]: inactive | outcome [11]: inactive | outcome [12]: inactive | AC50 [13]: 0.235 µM (active) | AC50 [14]: 0.263 µM (active) | outcome [15]: inactive | AC50 [16]: 0.235 µM (active) | IC50 [17]: 0.209 µM (active) | fold change ([2]; stronger effect = lower value): 1.05 (inactive) and 1.09 (inactive) | fold change [2, 20]: 1.17 and 1.67 | cell count [2, 21]: 2000 and 1470 | cell count [2, 22]: 1910 and 1340 | fold fluorescence [18]: 10.7 [at 178.3 µM] (inactive) | z-score [4]: -0.56 (inactive)

CCCN(CCC)C1CCc2cccc(O)c2C1 (stereo unspecified)
period change [5]: -0.07 h (inactive) | inhibition [6]: 2% (inactive) | fluorescence ratio (interference) [7]: 1 (inactive) | remaining activity [1]: 106% (inactive) | fold change ([2]; stronger effect = lower value): 0.975 (inactive) and 0.957 (inactive) | fold change [2, 20]: 0.862 and 0.742 | cell count [2, 21]: 10400 and 8490 | cell count [2, 22]: 10700 and 8870 | outcome [3]: inactive | z-score [4]: 0.025 (inactive) and -0.42 (inactive)

O=c1ccc2[nH]cc(C3=CCNCC3)c2[nH]1
remaining activity [1]: 123% (inactive) | fold change ([2]; stronger effect = lower value): 0.986 (inactive) | fold change [2, 19]: 0.934 (inactive) | fold change [2, 20]: 2.8 and 0.965 | cell count [2, 21]: 10100 and 7840 | cell count [2, 22]: 10200 and 8390 | outcome [3]: inactive | z-score [4]: 0.725 (inactive) and 0.015 (inactive)

CCNC(=O)[C@H]1O[C@@H](n2cnc3c(N)ncnc32)[C@H](O)[C@@H]1O
remaining activity [1]: 122% (inactive) | remaining activity [8]: 120% (inactive) | fold change [2, 19]: 0.978 (inactive) | fold change [2, 20]: 0.831 | cell count [2, 21]: 8940 | cell count [2, 22]: 9140 | z-score [4]: -0.23 (inactive)

O=C1C2CCN(CC2)C1(CO)CO
remaining activity [1]: 120% (inactive) | fold change ([2]; stronger effect = lower value): 1.16 (inactive) and 0.936 (inactive) and 0.92 (inactive) | fold change [2, 20]: 1.5 and 1.74 and 0.604 | cell count [2, 21]: 4350 and 5660 and 9650 | cell count [2, 22]: 3770 and 6050 and 10500 | fold fluorescence [18]: 9.13 [at 269.9 µM] (inactive) | z-score [4]: -0.76 (inactive)

N[C@@H](Cn1oc(=O)[nH]c1=O)C(=O)O
inhibition [6]: -2% (inactive) | fluorescence ratio (interference) [7]: 1 (inactive) | remaining activity [1]: 106% (inactive) | remaining activity [8]: 109% (inactive) | fold change [2, 19]: 0.917 (inactive) | fold change [2, 20]: 0.755 | cell count [2, 21]: 8070 | cell count [2, 22]: 8800 | outcome [3]: inactive | z-score [4]: -0.215 (inactive)

c1cc(Cc2cnc[nH]2)ccn1
remaining activity [1]: 105% (inactive) | fold change [2, 19]: 0.985 (inactive) | fold change [2, 20]: 1.35 | cell count [2, 21]: 9560 | cell count [2, 22]: 9710 | z-score [4]: -0.25 (inactive)

C=CCN1CC[C@]23c4c5ccc(O)c4O[C@H]2/C(=N/NC(=O)c2ccccc2)CC[C@@]3(O)[C@H]1C5
period change [5]: 0.215 h (inactive) | remaining activity [1]: 115% (inactive) | remaining activity [8]: 116% (inactive) | fold change ([2]; stronger effect = lower value): 0.994 (inactive) | fold change [2, 20]: 0.667 | cell count [2, 21]: 9120 | cell count [2, 22]: 9170 | z-score [4]: -0.33 (inactive)

C[N+]1(C)CCC(OC(=O)C(c2ccccc2)c2ccccc2)CC1
period change [5]: 0.03 h (inactive) | inhibition [6]: -2% (inactive) | fluorescence ratio (interference) [7]: 1.1 (inactive) | remaining activity [1]: 93.9% (inactive) | remaining activity [8]: 107% (inactive) | fold change ([2]; stronger effect = lower value): 0.984 (inactive) and 0.955 (inactive) | fold change [2, 20]: 1.12 and 0.994 | cell count [2, 21]: 9760 and 8710 | cell count [2, 22]: 9910 and 9120 | z-score [4]: 0.275 (inactive) and 1.67 (inactive)

CC(C)(c1ccc(OCC2CO2)cc1)c1ccc(OCC2CO2)cc1 (stereo unspecified)
remaining activity [1]: 110% (inactive) | fold change ([2]; stronger effect = lower value): 0.903 (inactive) and 0.927 (inactive) and 0.945 (inactive) | fold change [2, 20]: 1.23 and 0.827 and 0.981 | cell count [2, 21]: 5020 and 5510 and 8910 | cell count [2, 22]: 5560 and 5950 and 9430 | fold fluorescence [18]: 8.02 [at 146.9 µM] (inactive) | z-score [4]: -0.925 (inactive)

CCC[C@@H]1CC2=CC(=O)CC[C@]2(C)[C@H]2CC[C@@]3(C)[C@@H](CC[C@@]3(O)CCC(=O)O)[C@H]12
remaining activity [1]: 116% (inactive) | fold change [2, 19]: 0.926 (inactive) | fold change [2, 20]: 0.977 | cell count [2, 21]: 7340 | cell count [2, 22]: 7920 | z-score [4]: 0.06 (inactive)

O=C(O)C1=CCCN(CCOC(c2ccc(C(F)(F)F)cc2)c2ccc(C(F)(F)F)cc2)C1
remaining activity [1]: 122% (inactive) | outcome [9]: inactive | outcome [16]: inactive | outcome [17]: inactive | fold change [2, 19]: 0.921 (inactive) | fold change [2, 20]: 0.739 | cell count [2, 21]: 8210 | cell count [2, 22]: 8910 | z-score [4]: 5.47 (active)
